# About 79,000 compounds went through this panel and 15% of them were active in at least one assay; those are over-represented in the sample as a whole. Values without a mark were called inactive. The source made the active and inactive calls. Cut-off read from the data, not from the text of the source: active = growth inhibition above about 70%; inactive = the rest.
# Test: NCI Yeast Anticancer Drug Screen. Data for the mec2-1 strain (AID 157)
# Settings: S. cerevisiae mec2-1 strain, at 50.0 µM (retest, dose inferred, filed as 5.0), hits give high values
# How it was run: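 Readout is yeast growth inhibition, normalised to vehicle-treated controls, in the mec2-1 strain exposed to compound.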
row,Compound,growth inhibition
1,Cc1ccc(/C=C2\CCCC(CN3CCCCC3)C2=O)cc1 (stereo not drawn),99% (active)
2,Oc1ccc(CCCCCc2ccc(O)cc2)cc1,100% (active)
3,COC(=O)c1ccccc1CC(Cc1ccc2c(c1)CCC2)C(=O)OC (stereo not drawn),14%
4,CN=C1NS(=O)(=O)c2ccccc21,1%
5,CCCCC/C(=C/C=C/c1ccc(Cl)cc1)CN(C)C,98% (active)
6,O=S(=O)(O)c1ccc2c(c1)C1C(C3C2C2(Cl)C(Cl)=C(Cl)C3(Cl)C2(Cl)Cl)C2(Cl)C(Cl)=C(Cl)C1(Cl)C2(Cl)Cl (stereo not drawn),94% (active)
7,Cc1ccc(S(=O)(=O)N/N=C/c2oc(-c3cccc([N+](=O)[O-])c3)c(-c3cccc([N+](=O)[O-])c3)c2[N+](=O)[O-])cc1,17%
8,CCN(CC)C(C)(C)C(=O)/C=C/c1ccc(Cl)cc1,28%
9,Fc1ccc(NC(=S)SCc2ccc(Cl)c(Cl)c2)c(F)c1,99% (active)
10,CC[C@@]1(OP(=O)(O)O)C(=O)OCc2c1cc1n(c2=O)Cc2cc3ccccc3nc2-1,95% (active)
11,CC(C)C1=CC2=CCC3C(C)(C(=O)O)CCCC3(C)C2CC1 (stereo not drawn) (tested in a mixture with another compound),96% (active)
12,C=CCSc1nc2ccccc2c(=O)n1Cc1ccco1,36%
13,COC(=O)c1c(C)cccc1C1CN=NC12Cc1ccc(C)c(C)c1C2=O (stereo not drawn),47%
14,CC(=O)N=C1N(/C=C2\C(=O)Oc3ccccc3C2=O)C(=O)/C(=C/c2cccc(Cl)c2Cl)N1C,61%
15,O=C1NC(CSSCC2NC(=O)N(c3ccccc3)C2=O)C(=O)N1c1ccccc1 (stereo not drawn),97% (active)
16,CCCCCCCCCCCCOP(=O)(N1CC1(C)C)N1CC1(C)C (stereo not drawn),71% (active)
17,Cc1cccc(/C=N/NC(=S)Nc2ccc(Cl)cc2)n1,97% (active)
18,CN1CCCCC1c1cc2c3ccccc3ccn2c1-c1ccccc1 (stereo not drawn),99% (active)
19,CN(Cc1ccccc1)CC(O)c1cc(-c2ccc(Cl)cc2)nc2ccccc12 (stereo not drawn),100% (active)
20,OC1CCN(c2c3ccccc3nc3ccccc23)CC1,67%

row,Compound,growth inhibition
1,CCC1=C(c2ccc(OC(C)=O)cc2)Cc2cc(OC(C)=O)ccc21,67%
2,Cc1cccc(C)c1NC(=O)CSC(N)=O,24%
3,c1ccc([B-](c2ccccc2)(c2ccccc2)c2ccccc2)cc1,-1%
4,[Fe+2].c1cc[cH-]c1.c1ccc(-c2ccc[cH-]2)cc1,32%
5,O=C(CC1(O)CCCCC1)OC1CCCC1,-11%
6,OC1(c2ccccc2)c2ccccc2Sc2ccccc21,99% (active)
7,CC(CN(C)C)C(=O)/C=C/c1ccc(C(C)C)cc1 (stereo not drawn),75% (active)
8,CSc1cccc(N2C(=O)C=CC2=O)c1,48%
9,O=c1c2ccccc2nc(-c2ccccc2)n1NC(=S)Nc1ccc(Cl)cc1[N+](=O)[O-],10%
10,COc1ccc(OC(C)=O)c2c1CCC=CC2=O,96% (active)
11,CC(=O)Nc1ccc2c(c1)Cc1cccc(F)c1-2,5%
12,CCC(c1ccc(O)cc1)C(O)(CC)c1ccc(O)cc1 (stereo not drawn),-4%
13,Cn1c(-c2ccccc2)c(CCNC(=O)C2CCC2)c2ccccc21,14%
14,FC(F)(F)c1ccccc1NC(=S)SCc1ccco1,32%
15,O=[N+]([O-])C1=Cc2cc(Cl)ccc2OC1c1cccc2ccccc12 (stereo not drawn),81% (active)
16,NC(=O)c1c(Cl)nc2n1CCS2,-2%
17,CCCCCC(C)C1=NC(C)(C)CC(C)O1 (stereo not drawn),-57%
18,CCCCCCCCCCCCCCCCN(C)c1ccc(S(=O)(=O)O)cc1[N+](=O)[O-],71% (active)
19,O=C(c1cccnc1)N(C1CCCCC1)C1CCCCC1,8%

# Same assay, conditions: S. cerevisiae mec2-1 strain, at 50.0 µM, hits give high values
row,Compound,growth inhibition
1,Cc1ccc(/C=C2\CCCC(CN3CCCCC3)C2=O)cc1 (stereo not drawn),83% (active)
2,Oc1ccc(CCCCCc2ccc(O)cc2)cc1,99.6% (active)
3,COC(=O)c1ccccc1CC(Cc1ccc2c(c1)CCC2)C(=O)OC (stereo not drawn),16.9%
4,CN=C1NS(=O)(=O)c2ccccc21,-6.15%
5,CCCCC/C(=C/C=C/c1ccc(Cl)cc1)CN(C)C,99.8% (active)
6,O=S(=O)(O)c1ccc2c(c1)C1C(C3C2C2(Cl)C(Cl)=C(Cl)C3(Cl)C2(Cl)Cl)C2(Cl)C(Cl)=C(Cl)C1(Cl)C2(Cl)Cl (stereo not drawn),89.9% (active)
7,Cc1ccc(S(=O)(=O)N/N=C/c2oc(-c3cccc([N+](=O)[O-])c3)c(-c3cccc([N+](=O)[O-])c3)c2[N+](=O)[O-])cc1,92.7% (active)
8,CCN(CC)C(C)(C)C(=O)/C=C/c1ccc(Cl)cc1,4.8%
9,Fc1ccc(NC(=S)SCc2ccc(Cl)c(Cl)c2)c(F)c1,97.3% (active)
10,CC[C@@]1(OP(=O)(O)O)C(=O)OCc2c1cc1n(c2=O)Cc2cc3ccccc3nc2-1,87.1% (active)
11,CC(C)C1=CC2=CCC3C(C)(C(=O)O)CCCC3(C)C2CC1 (stereo not drawn) (tested in a mixture with another compound),75.7% (active)
12,C=CCSc1nc2ccccc2c(=O)n1Cc1ccco1,-12.2%
13,COC(=O)c1c(C)cccc1C1CN=NC12Cc1ccc(C)c(C)c1C2=O (stereo not drawn),43.2%
14,CC(=O)N=C1N(/C=C2\C(=O)Oc3ccccc3C2=O)C(=O)/C(=C/c2cccc(Cl)c2Cl)N1C,0.2%
15,O=C1NC(CSSCC2NC(=O)N(c3ccccc3)C2=O)C(=O)N1c1ccccc1 (stereo not drawn),58.9%
16,CCCCCCCCCCCCOP(=O)(N1CC1(C)C)N1CC1(C)C (stereo not drawn),58.1%
17,Cc1cccc(/C=N/NC(=S)Nc2ccc(Cl)cc2)n1,81.8% (active)
18,CN1CCCCC1c1cc2c3ccccc3ccn2c1-c1ccccc1 (stereo not drawn),98.3% (active)
19,CN(Cc1ccccc1)CC(O)c1cc(-c2ccc(Cl)cc2)nc2ccccc12 (stereo not drawn),98.5% (active)
20,OC1CCN(c2c3ccccc3nc3ccccc23)CC1,11.4%

row,Compound,growth inhibition
1,CCC1=C(c2ccc(OC(C)=O)cc2)Cc2cc(OC(C)=O)ccc21,-9%
2,Cc1cccc(C)c1NC(=O)CSC(N)=O,65%
3,c1ccc([B-](c2ccccc2)(c2ccccc2)c2ccccc2)cc1,95% (active)
4,[Fe+2].c1cc[cH-]c1.c1ccc(-c2ccc[cH-]2)cc1,23.3%
5,O=C(CC1(O)CCCCC1)OC1CCCC1,-13.2%
6,OC1(c2ccccc2)c2ccccc2Sc2ccccc21,99.2% (active)
7,CC(CN(C)C)C(=O)/C=C/c1ccc(C(C)C)cc1 (stereo not drawn),37.3%
8,CSc1cccc(N2C(=O)C=CC2=O)c1,93.4% (active)
9,O=c1c2ccccc2nc(-c2ccccc2)n1NC(=S)Nc1ccc(Cl)cc1[N+](=O)[O-],-1.6%
10,COc1ccc(OC(C)=O)c2c1CCC=CC2=O,41.9%
11,CC(=O)Nc1ccc2c(c1)Cc1cccc(F)c1-2,17.7%
12,CCC(c1ccc(O)cc1)C(O)(CC)c1ccc(O)cc1 (stereo not drawn),28.9%
13,Cn1c(-c2ccccc2)c(CCNC(=O)C2CCC2)c2ccccc21,86% (active)
14,FC(F)(F)c1ccccc1NC(=S)SCc1ccco1,76.3% (active)
15,O=[N+]([O-])C1=Cc2cc(Cl)ccc2OC1c1cccc2ccccc12 (stereo not drawn),88.2% (active)
16,NC(=O)c1c(Cl)nc2n1CCS2,-17.4%
17,CCCCCC(C)C1=NC(C)(C)CC(C)O1 (stereo not drawn),-3.85%
18,CCCCCCCCCCCCCCCCN(C)c1ccc(S(=O)(=O)O)cc1[N+](=O)[O-],89% (active)
19,O=C(c1cccnc1)N(C1CCCCC1)C1CCCCC1,-6.85%

# — PubChem BioAssay (NCI)
